Results taken from PubChem BioAssay (NCATS).
Records with an inconclusive call do not appear. Where a call stands in place of a potency, no number is given. Values without a mark were called inactive. The source made the active and inactive calls. Calls follow the shape of the dose curve; as a rule, active = well fitted curve in the direction sought with a large enough effect; inconclusive = small, poorly fitted or top-dose-only effect, or another doubt; inactive = no such curve, though single readings can be large; an effect the other way counts as inactive or inconclusive.

Columns and labels:
[1] = test system: Hek293T; assay: Primary qHTS to identify gynecologic anti-cancer compounds using libraries of approved drugs and bioactive compounds (AID 1345084); conditions: Gynecologic cancer cell panel viability, ATPlite luminescence, 48 h, control line for the selectivity index; series mostly up to 57.5 µM; also: nearly all actives have a fitted effect of over 55% in size
Summary of the method: (§1)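 Five-point cytotoxicity, 48 h drug exposure at 37 C, 5% CO2, on cells seeded 16 h beforehand. ATP content read by ATPlite luminescence.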

[2] = test system: JEG-3; assay: as above; conditions: Gynecologic cancer cell panel viability, ATPlite luminescence, 48 h; series mostly up to 57.5 µM
Summary of the method: as §1

[3] = test system: OV90; assay: as above; conditions: Gynecologic cancer cell panel viability, ATPlite luminescence, 48 h; series mostly up to 57.5 µM
Summary of the method: as §1

[4] = test system: PA-1; assay: as above; conditions: Gynecologic cancer cell panel viability, ATPlite luminescence, 48 h; series mostly up to 57.5 µM
Summary of the method: as §1

[5] = test system: SKOV3; assay: as above; conditions: Gynecologic cancer cell panel viability, ATPlite luminescence, 48 h; series mostly up to 57.5 µM
Summary of the method: as §1

[6] = test system: Tov-21-G; assay: as above; conditions: Gynecologic cancer cell panel viability, ATPlite luminescence, 48 h; series mostly up to 57.5 µM
Summary of the method: as §1

[7] = test system: Tov112D; assay: as above; conditions: Gynecologic cancer cell panel viability, ATPlite luminescence, 48 h; series mostly up to 57.5 µM
Summary of the method: as §1

[8] = Drug repurposing screens with cells derived from glioblastoma tumor samples (AID 1345199); conditions: GBM patient neurospheres viability, ATP luminescence, 48 h; also: nearly all actives have a fitted effect of over 40% in size; also: potency is read from the fitted curve at half-maximal effect
Summary of the method: (§2)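 Primary testing used CD133+ neurospheres from four GBM patients, seven concentrations, 48 h exposure and ATP-based viability; confirmation added three slower-growing patient lines.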

[9] = test system: astro; assay: as above; conditions: viability, ATP luminescence, 48 h; series mostly up to 45.9 µM
Summary of the method: as §2

[10] = at 45.9 µM (top of the series), tumour line B
[11] = at 45.9 µM (top of the series), tumour line D
[12] = at 46 µM (top of the series), tumour line A
[13] = at 46.1 µM (top of the series), tumour line C
[14] = at 20 µM (top of the series), tumour line C
[15] = at 21.2 µM (top of the series), tumour line B
[16] = at 21.2 µM (top of the series), tumour line D
[17] = at 21.3 µM (top of the series), tumour line A

SMILES	Potency [1]	Potency [2]	Potency [3]	Potency [4]	Potency [5]	Potency [6]	Potency [7]	activity, negative = cell killing [8, 10] [%]	activity, negative = cell killing [8, 11] [%]	activity, negative = cell killing [8, 12] [%]	activity, negative = cell killing [8, 13] [%]	Potency [9]	Potency ([8]; tumour line A)	activity, negative = cell killing [8, 14] [%]	activity, negative = cell killing [8, 15] [%]	activity, negative = cell killing [8, 16] [%]	activity, negative = cell killing [8, 17] [%]
CCNC(=O)NCc1cccc(Cl)c1	inactive	inactive	inactive	inactive	inactive	inactive	inactive	-11.2	-6.28	-30	-10.1	inactive	–	–	–	–	–
CC(=O)Nc1ccc(OCC(O)CNC(C)C)cc1 (configuration not stated)	inactive	inactive	inactive	inactive	inactive	inactive	inactive	-1.74	-7.95	-46.4	-12.1	inactive	–	–	–	–	–
COc1ccc(CCN(C)CCCN2CCc3cc(OC)c(OC)cc3CC2=O)cc1OC	inactive	inactive	inactive	inactive	inactive	inactive	inactive	-2.1	-12.6	–	-18	inactive	28.2 µM (active)	–	–	–	–
CC(=O)NO	inactive	inactive	inactive	inactive	inactive	inactive	inactive	-7.52	-5.2	-11.7	11.5	inactive	–	–	–	–	–
OC1C(O)C(O)C(O)C(O)C1O (configuration not stated)	inactive	inactive	inactive	inactive	inactive	inactive	inactive	-13.8	-13.1	-17.2	-1.34	inactive	–	–	–	–	–
O=C(O)CCC(=O)Nc1ccc(S(=O)(=O)Nc2nccs2)cc1	inactive	inactive	inactive	inactive	inactive	inactive	inactive	–	–	–	–	inactive	–	-5.75	2.8	-10.2	-13.6
NCCNC(=O)c1ccc(Cl)cn1	inactive	inactive	inactive	inactive	inactive	inactive	inactive	-0.687	-7.85	-29.4	-12.2	inactive	–	–	–	–	–
CCOc1cc(OCC)c(C(=O)CCC(=O)O)cc1OCC	inactive	inactive	inactive	inactive	inactive	inactive	inactive	-2.96	-2.05	-23.5	-10.2	inactive	–	–	–	–	–
Cc1cc(NS(=O)(=O)c2ccc(N)cc2)nc(C)n1	inactive	inactive	inactive	inactive	inactive	inactive	inactive	-14.8	-16.4	-27.1	-10.5	inactive	–	–	–	–	–
CC(C)(C)NCC(O)COc1cccc2c1C[C@H](O)[C@H](O)C2 (some centres not stated)	inactive	inactive	inactive	inactive	inactive	inactive	inactive	–	–	–	–	inactive	–	-4.25	-2.25	-3.22	-16.2
Cc1ncc(CO)c(C=O)c1O	inactive	inactive	inactive	inactive	inactive	inactive	inactive	6.81	-6.02	-26.4	7.46	inactive	–	–	–	–	–
FC(F)(F)C(F)(F)C(F)(F)C(F)(F)C(F)(F)C(F)(F)C(F)(F)C(F)(F)Br	inactive	inactive	inactive	inactive	inactive	inactive	inactive	-8.68	-7.68	-17.2	5.77	inactive	–	–	–	–	–
Cc1cc(-c2ccccc2)nnc1NCCN1CCOCC1	inactive	inactive	inactive	inactive	inactive	inactive	inactive	-18.6	-4.44	–	-11.7	inactive	12.6 µM (active)	–	–	–	–
CCOCCn1c(N2CCCN(C)CC2)nc2ccccc21	inactive	inactive	inactive	inactive	inactive	inactive	inactive	-14.8	-9.28	–	-16	inactive	17.8 µM (active)	–	–	–	–
COc1ccc2c(c1)c1c3n2CCN(C)C3=NCC1	inactive	inactive	inactive	inactive	inactive	inactive	inactive	-1.83	-7.29	–	-23.1	inactive	12.6 µM (active)	–	–	–	–
O=C(O)CCNC(=O)c1ccccc1	inactive	inactive	inactive	inactive	inactive	inactive	inactive	-3.69	-10.8	-25.4	-11.5	inactive	–	–	–	–	–
